This note sets out measurements from PubChem BioAssay.

Structures are written as SMILES.

Epidermal growth factor receptor (Homo sapiens), sequence (P00533 whole entry, looked up): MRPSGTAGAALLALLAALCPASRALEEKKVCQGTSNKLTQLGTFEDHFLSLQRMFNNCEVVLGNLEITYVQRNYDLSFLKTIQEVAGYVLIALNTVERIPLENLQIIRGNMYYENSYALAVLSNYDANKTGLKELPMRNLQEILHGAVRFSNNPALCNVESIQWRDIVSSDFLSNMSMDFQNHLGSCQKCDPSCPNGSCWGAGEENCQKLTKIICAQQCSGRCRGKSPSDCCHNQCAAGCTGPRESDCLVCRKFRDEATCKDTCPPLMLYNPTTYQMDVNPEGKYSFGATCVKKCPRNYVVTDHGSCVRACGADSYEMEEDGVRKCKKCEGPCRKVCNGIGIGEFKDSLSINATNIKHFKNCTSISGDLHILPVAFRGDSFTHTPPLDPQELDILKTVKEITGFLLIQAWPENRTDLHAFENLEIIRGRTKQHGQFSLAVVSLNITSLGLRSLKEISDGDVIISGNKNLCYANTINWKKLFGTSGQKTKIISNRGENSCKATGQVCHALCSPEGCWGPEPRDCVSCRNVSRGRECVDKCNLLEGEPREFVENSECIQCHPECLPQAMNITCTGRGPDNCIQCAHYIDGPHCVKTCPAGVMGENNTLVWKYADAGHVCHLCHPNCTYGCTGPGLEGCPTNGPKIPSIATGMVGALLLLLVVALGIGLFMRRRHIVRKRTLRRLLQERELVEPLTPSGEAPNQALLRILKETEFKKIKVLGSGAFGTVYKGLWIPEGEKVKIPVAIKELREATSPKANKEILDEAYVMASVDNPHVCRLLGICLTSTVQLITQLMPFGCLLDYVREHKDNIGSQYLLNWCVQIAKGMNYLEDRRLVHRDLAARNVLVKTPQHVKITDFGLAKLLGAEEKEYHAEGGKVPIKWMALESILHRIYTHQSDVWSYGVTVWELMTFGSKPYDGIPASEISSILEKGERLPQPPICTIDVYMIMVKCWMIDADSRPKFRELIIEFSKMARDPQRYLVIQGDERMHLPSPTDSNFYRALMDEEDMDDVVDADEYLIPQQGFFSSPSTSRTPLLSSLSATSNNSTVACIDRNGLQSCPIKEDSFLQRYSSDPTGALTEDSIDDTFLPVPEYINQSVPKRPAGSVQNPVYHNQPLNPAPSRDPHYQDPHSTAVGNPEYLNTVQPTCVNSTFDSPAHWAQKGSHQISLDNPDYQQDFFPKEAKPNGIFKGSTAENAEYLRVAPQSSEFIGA

The experiment has as its target Epidermal growth factor receptor (Homo sapiens) (UniProt P00533). In words: EGFR binders on small-molecule microarrays, primary screen, biochemical, small-molecule microarray, 635 nm fluorescence (AID 1104).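 Further: score merges 667 nm emission intensity with spot signal to noise over triplicate slides.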 The note with it: EGFR binding, higher = more signal.
As for `COc1ccc([Si](C)(C)[C@H]2[C@H](CCO)O[C@@]3(C(=O)N(Cc4cccc(N5C(=O)COc6ccccc65)c4)c4ccccc43)[C@@H]2C)cc1`, the composite z-score is -0.686. For `CN(C)CCCNC(=O)[C@@]1(C)c2ccccc2C(=O)N(Cc2ccccc2)[C@H]1c1ccc(CO)cc1`, the composite z-score is -1.48. Next, `COC(=O)c1c2oc(c1C(=O)OC)C(=O)N(Cc1ccccc1)Cc1cn(nn1)C[C@H](Cc1ccccc1)NC(=O)N[C@H](CO)CC2`: 0.0933. Next, `[N-]=[N+]=NCc1ccccc1[C@H]1OC(c2ccc(OCCCO)cc2)=N[C@@]1(CCS(=O)(=O)c1ccccc1)C(=O)N1CCCCC1`: 0.169. The compound `O=C(CS)NCCCCCNC(=O)[C@@H]1C[C@@H]2C(=O)N3CCC[C@H]3C(=O)N2[C@@H]1c1cccc(OCCO)c1` came in with a composite z-score of 0.196. The compound `COCCOC(=O)N1C(=O)[C@@]2(c3cc(C#CCCO)ccc31)[C@H](C(=O)Nc1nc3ccccc3s1)[C@H]1C(=O)O[C@H](c3ccccc3)[C@H](c3ccccc3)N1[C@@H]2c1ccccc1OCCO` came in with a composite z-score of 0.561. Next, `C[C@@H]1NC(=O)[C@@]23C(=O)N[C@@H](Cc4ccccc4)C2[C@H](C)[C@@]2(C)O[C@H]2C3/C=C/C/C=C\CNC(=O)[C@@H]2CCCN2C1=O` (some centres undefined): -0.0154; `CCC[C@@H]1C[C@@]1(CCC)[C@@H](NC(=O)OCc1ccccc1)c1ccc(-c2ccccc2)cc1`: -1.1; `CC[C@H]1C2=C3C(CC[C@H]4C(OCc5ccc(F)cc5C(F)(F)F)OC[C@](C)([C@@H]34)N(C(=O)OC(C)(C)C)C2)C(COC)C1COC` (some centres undefined): -0.52. With `CC(C)(C)OC(=O)CC[C@@]1(C(=O)NCc2ccccc2)N=C(c2ccc(OCCCO)cc2)O[C@@H]1c1ccccc1N=[N+]=[N-]`, the composite z-score is 0.373. Compound `CCC(CC)C(O)C1C=CC2C(=O)N(c3ccccc3)C(=O)C2N1Nc1ccc(C(C)C)cc1` (centres undefined) gave a composite z-score of 0.0407.

`C[C@H]1NC(=O)[C@@]23C(=O)N[C@@H](Cc4ccccc4)C2[C@H](C)[C@@]2(C)O[C@H]2C3/C=C/C/C=C\CNC(=O)[C@H](Cc2ccccc2)NC1=O` (some centres undefined) returned a composite z-score of 0.199. In the case of `COCCOC(=O)N1C(=O)[C@@]2(c3cc(C#CC4=CCCCC4)ccc31)[C@H](C(N)=O)[C@H]1C(=O)O[C@H](c3ccccc3)[C@H](c3ccccc3)N1[C@@H]2c1ccccc1OCCO` it was 0.32; in that of `CCOC(=O)C[C@H]1[C@H](OC(=O)c2cc3ccccc3oc2=O)[C@@H](NC(=O)c2ccc(-c3ccccc3)cc2)c2cc(OCCCO)ccc2N1C(=O)c1ccc2ccccc2n1`, 0.622; in that of `COC(=O)[C@@]1(Cc2ccc(F)cc2)[C@H]2c3cc(C(=O)N(C)C)n(Cc4cc(F)cc5c4OCOC5)c3C[C@H]2CN1C(=O)c1ccccc1`, 0.105. On to `COC(=O)[C@@]1(Cc2ccccc2)[C@@H]2C(=CC(=O)[C@H]2CC(=O)C(=O)N(C)C)CN1C(=O)c1ccccc1`, for which the composite z-score was 0.159. Next, `CN1C(=O)C2C=CC(C(O)c3ccc(F)cc3)N(Nc3ccccc3)C2C1=O` (centres undefined): -0.165; `CCCC[C@@H]1C[C@H]1[C@@H](NC(=O)c1ccccc1)c1ccc(C(F)(F)F)cc1`: -1.09; `COc1ccc([Si](C)(C)[C@H]2[C@H](CCn3cc([C@H](O)c4ccccc4)nn3)O[C@@]3(C(=O)N(Cc4ccc(N5C(=O)c6cccc7cccc5c67)cc4)c4ccccc43)[C@@H]2C)cc1`: -0.775.

As for `C[N+](C)(C)CCCC[C@@H]1NC(=O)[C@H]2C[C@@H](C(=O)NCCCCCCN)[C@@H](c3ccc(O)cc3)N2C1=O`, the composite z-score is -0.397. Next, `O[C@@H](Cc1ccccc1)[C@@H](/C=C/C1CC1)N(CC#Cc1ccccc1)Cc1cccc(Cl)c1`: -1.69; `CCOC(=O)C[C@H]1[C@H](OC(=O)c2ccccc2-c2ccccc2)[C@@H](NC(=O)c2ccc(-c3ccccc3)cc2)c2cc(OCCCO)ccc2N1C(=O)c1ccc2ccccc2n1`: 0.247; `CN(C)c1ccc(C(O)C2C=CC3C(=O)N(c4ccccc4)C(=O)C3N2Nc2ccc([N+](=O)[O-])cc2)cc1` (centres undefined): 0.332. `COC(=O)[C@@]1(Cc2ccc(OC)cc2)[C@H]2c3cc(C(=O)N4CCCC4)n(Cc4c(-c5ccccc5)noc4C)c3C[C@H]2CN1C(=O)c1ccccc1` displayed a composite z-score of 0.713. For `COc1ccc(-c2nc(-c3ccccc3)c3c(c2C)CO[Si]3(C(C)C)C(C)C)cn1`, the composite z-score is -0.0277. In the case of `O=C1O[C@@H](c2ccccc2)[C@@H](c2ccccc2)N2[C@@H](c3ccc(O)cc3)[C@]3(C(=O)Nc4ccc(C#CC5=CCCCC5)cc43)[C@@H](C(=O)NC[C@H](O)c3ccccc3)[C@H]12`, the composite z-score amounted to 0.829. Next, `CO[C@H]1O[C@H](CO)[C@@H](OC(=O)Nc2ccccc2-c2ccccc2)[C@H](OC(=O)Nc2ccc3c(c2)OCO3)[C@H]1OC(=O)Nc1ccc2c(c1)OCO2`: 0.17.

On to `COC(=O)[C@@]1(Cc2ccc(F)cc2)[C@H]2c3cc(C(=O)N4CCCC4)n(CCN4CNCC4=O)c3C[C@H]2CN1C(=O)c1ccccc1`, for which the composite z-score is -0.472.

As for `CN(C)CCCNC(=O)[C@@H]1c2ccccc2C(=O)N(Cc2ccccc2Cl)[C@H]1c1ccc(CO)cc1`, the composite z-score is -0.493.
